# Test results as given in PMC11062922 (Nature Chemical Biology, 2023).
# Read-outs that look alike come from different tables or passages of the source.
# Assays:
# Set-up in all cases: species or system human, MV4-11 + K-562 + COLO205 + SK-N-BE2 + OVCAR-8
# [1] = system: ABL1; details: read-out: apparent Kd; compound concentrations: 100 nM and 1000 nM (sheet 'Samples'), CATDS: 4.5890401321851898E-3; n = 1
# [2] = system: ACVR1B; details: read-out: apparent Kd, compound concentrations: 100 nM and 1000 nM (sheet 'Samples'), n = 1
# [3] = system: AKT2; details: read-out: apparent Kd, compound concentrations: 100 nM and 1000 nM (sheet 'Samples'), n = 1
# [4] = system: CIT; details: read-out: apparent Kd, n = 1
# [5] = system: EPHA2; details: read-out: apparent Kd, compound concentrations: 100 nM and 1000 nM (sheet 'Samples'), n = 1
# [6] = system: PIK3CA; details: read-out: apparent Kd, n = 1
# [7] = system: PRKG1; details: read-out: apparent Kd, n = 1
# [8] = system: PTK6; details: read-out: apparent Kd, compound concentrations: 100 nM and 1000 nM (sheet 'Samples'), n = 1
# [9] = system: RPS6KA3; details: read-out: apparent Kd; compound concentrations: 100 nM and 1000 nM (sheet 'Samples'), CATDS: 4.3523145160936898E-3; n = 1
# [10] = system: SRC; details: read-out: apparent Kd, compound concentrations: 100 nM and 1000 nM (sheet 'Samples'), n = 1
# [11] = system: ULK3; details: read-out: apparent Kd, n = 1
# [12] = system: YES1; details: read-out: apparent Kd, compound concentrations: 100 nM and 1000 nM (sheet 'Samples'), n = 1
# [13] = system: T1, DJA1; details: read-out: apparent Kd, compound concentrations: 100 nM and 1000 nM (sheet 'Samples'), n = 1
# T1 construct: gene DNAJA1
# [14] = system: CDC7; details: read-out: apparent Kd; compound concentrations: 100 nM and 1000 nM (sheet 'Samples'), CATDS: 3.6033754639237303E-2; n = 1
# [15] = system: NLK; details: read-out: apparent Kd, n = 1
# [16] = system: AKT3; details: read-out: apparent Kd, n = 1
# [17] = system: PAK6; details: read-out: apparent Kd, n = 1
# [18] = system: CDK6; details: read-out: apparent Kd, compound concentrations: 100 nM and 1000 nM (sheet 'Samples'), n = 1
# [19] = system: NUAK2; details: read-out: apparent Kd, compound concentrations: 100 nM and 1000 nM (sheet 'Samples'), n = 1
# [20] = system: NQO2; details: read-out: apparent Kd; compound concentrations: 100 nM and 1000 nM (sheet 'Samples'), CATDS: 3.67642918881117E-2; n = 1
# [21] = compound concentrations:100 nM and 1000 nM (sheet 'Samples')
compound,measurement,setting,value
Cn1ncc2c(N)ncnc21 [SKF-18267],potency estimated from few doses,[1],972 nM
same,potency estimated from few doses,[2]; CATDS: 5.9618595467290699E-3,587 nM
same,potency estimated from few doses,[3]; CATDS: 5.1088836681336602E-3,780 nM
same,potency estimated from few doses,"[4]; compound concentrations: 100 nM and 1000 nM (sheet 'Samples'), CATDS: 4.0396253783402704E-3",1300 nM
same,potency estimated from few doses,[5]; CATDS: 6.1597951567788304E-3,555 nM
same,potency estimated from few doses,"[6]; compound concentrations: 100 nM and 1000 nM (sheet 'Samples'), CATDS: 3.6748488763129201E-2",53.3 nM
same,potency estimated from few doses,"[7]; compound concentrations: 100 nM and 1000 nM (sheet 'Samples'), CATDS: 4.7487342618258797E-3",904 nM
same,potency estimated from few doses,[8]; CATDS: 4.9971490936353098E-3,815 nM
same,potency estimated from few doses,[9],1090 nM
same,potency estimated from few doses,[10]; CATDS: 7.2051481672215003E-3,429 nM
same,potency estimated from few doses,"[11]; compound concentrations: 100 nM and 1000 nM (sheet 'Samples'), CATDS: 5.6428686263863704E-3",647 nM
same,potency estimated from few doses,[12]; CATDS: 6.9300225951379104E-3,456 nM
COc1cccc2c(-c3ccncc3)c(-c3ccc(F)cc3)nn12 [GW468513X],potency estimated from few doses,[2]; CATDS: 0.110012792882782,83.3 nM
same,potency estimated from few doses,"[4]; compound concentrations: 100 nM and 1000 nM (sheet 'Samples'), CATDS: 4.9718513038834899E-2",539 nM
same,potency estimated from few doses,[13]; CATDS: 3.8361892236094597E-2,1520 nM
CCn1c(-c2nonc2N)nc2c(-c3ccccc3)ncc(OCCCN)c21.CCn1c(-c2nonc2N)nc2c(-c3ccccc3)ncc(OCCCN)c21.O=C(O)C(F)(F)F.O=C(O)C(F)(F)F [GSK260205A],potency estimated from few doses,[2]; CATDS: 3.5352360337843801E-2,755 nM
same,potency estimated from few doses,[3]; CATDS: 4.8057080770149398E-2,339 nM
same,potency estimated from few doses,[14],714 nM
same,potency estimated from few doses,"[4]; compound concentrations: 100 nM and 1000 nM (sheet 'Samples'), CATDS: 2.8413357389646399E-2",1630 nM
same,potency estimated from few doses,"[15]; compound concentrations: 100 nM and 1000 nM (sheet 'Samples'), CATDS: 6.7931350663373802E-2",162 nM
Fc1ccc(-c2c(-c3ccncc3)[nH]c3cccnc23)cc1 [RO1153853-000],potency estimated from few doses,[2]; CATDS: 6.54692284622726E-2,700 nM
same,potency estimated from few doses,"[4]; compound concentrations: 100 nM and 1000 nM (sheet 'Samples'), CATDS: 4.9233992215081297E-2",1750 nM
CCn1c(-c2nonc2N)nc2c(C#CC(C)(C)O)nc(CN3CCCC3)cc21 [GSK1000163A],potency estimated from few doses,"[16]; compound concentrations: 100 nM and 1000 nM (sheet 'Samples'), CATDS: 0.185643756681795",1430 nM
same,potency estimated from few doses,"[15]; compound concentrations: 100 nM and 1000 nM (sheet 'Samples'), CATDS: 0.163177352109245",1980 nM
O=C1NC(=O)C(N2CCc3ccccc32)=C1c1ccccc1Cl [SB-373598],potency estimated from few doses,[11]; [21],1450 nM
CC(C)N1CCC(n2cnc(-c3ccc(F)cc3)c2-c2ccnc(N)n2)CC1 [SB-223132],potency estimated from few doses,[15]; [21],195 nM
CCn1c(-c2nonc2N)nc2c(C#CC(C)(C)O)nc(OC[C@@H](N)c3ccccc3)cc21 [GSK938890A],potency estimated from few doses,"[17]; compound concentrations: 100 nM and 1000 nM (sheet 'Samples'), CATDS: 9.3701498593083701E-2",129 nM
same,potency estimated from few doses,"[7]; compound concentrations: 100 nM and 1000 nM (sheet 'Samples'), CATDS: 5.6529109044468798E-2",866 nM
CNCC#Cc1c(F)ccc2c1/C(=C/c1[nH]ccc1OC)C(=O)N2.Cl [RO0281601-001],potency estimated from few doses,[18]; CATDS: 2.2252804154739798E-2,1820 nM
Cc1cccc(Nc2nc(N[C@H]3CCNC3)ncc2C(N)=O)c1.Cl [GSK2197149A],potency estimated from few doses,[6]; [21],110 nM
CNCc1ccc(-c2cc(-c3nc(-c4ccc(S(=O)(=O)C(C)C)cc4)cnc3N)on2)cc1 [VE-822],potency estimated from few doses,[16]; [21],1760 nM
CN(c1ccc(NC(=O)NCCN2CCOCC2)cc1)c1ccnc(Nc2ccc(CS(C)(=O)=O)cc2)n1.Cl [GW830365A],potency estimated from few doses,"[6]; compound concentrations: 100 nM and 1000 nM (sheet 'Samples'), CATDS: 0.11596893366526",201 nM
Cl.Cl.NC(CNC(=O)c1cc(Br)c(-c2ccnc3[nH]ccc23)s1)c1ccccc1.NC(CNC(=O)c1cc(Br)c(-c2ccnc3[nH]ccc23)s1)c1ccccc1 (stereo not drawn) [GSK1322949A],potency estimated from few doses,[19]; CATDS: 3.0654913086493301E-2,1150 nM
same,potency estimated from few doses,"[7]; compound concentrations: 100 nM and 1000 nM (sheet 'Samples'), CATDS: 7.4482262143184694E-2",247 nM
Cc1ccccc1-n1ncc(C(=O)c2ccccc2)c1N [RO1151248-000],potency estimated from few doses,[5]; CATDS: 1.9884880942714601E-2,1440 nM
same,potency estimated from few doses,[8]; CATDS: 2.16089189660327E-2,1160 nM
same,potency estimated from few doses,[10]; CATDS: 2.0715769219535499E-2,1290 nM
CCN(CC)Cc1ccc(Nc2nccc(-c3cnn4ncccc34)n2)cc1 [GW780056X],potency estimated from few doses,[18]; CATDS: 6.8164228175802102E-2,83.2 nM
same,potency estimated from few doses,[20],274 nM
same,potency estimated from few doses,[19]; CATDS: 2.1304819470262599E-2,1070 nM
same,potency estimated from few doses,"[17]; compound concentrations: 100 nM and 1000 nM (sheet 'Samples'), CATDS: 1.8956003976459398E-2",1620 nM
CCn1c(-c2cccnc2O)nc2cnccc21 [SB-736715],potency estimated from few doses,[2]; CATDS: 1.8200726561527599E-2,889 nM
same,potency estimated from few doses,[3]; CATDS: 1.4638911444233901E-2,1360 nM
same,potency estimated from few doses,[13]; CATDS: 1.9156343081097999E-2,812 nM
same,potency estimated from few doses,"[15]; compound concentrations: 100 nM and 1000 nM (sheet 'Samples'), CATDS: 1.3463251782528499E-2",1640 nM
same,potency estimated from few doses,[10]; CATDS: 1.60653948835471E-2,1130 nM
same,potency estimated from few doses,[12]; CATDS: 1.8559890598855499E-2,859 nM
CCn1c(-c2nonc2N)nc2c(C#CC(C)(C)O)nc(O[C@@H](CN)c3ccccc3)cc21.O=C(O)C(F)(F)F [GSK1007102B],potency estimated from few doses,[16]; [21],719 nM
same,potency estimated from few doses,[4]; [21],21.1 nM
same,potency estimated from few doses,[17]; [21],1090 nM
same,potency estimated from few doses,[7]; [21],9.31 nM
